An excerpt weighted towards active compounds, which were near 0.83% of everything screened.
S1P4 antag: human S1P4 receptor antagonism; O95977; S1P4-expressing cells, antagonist mode, reporter read-out; inhibition, % at 4.98 µM; 0.26% of 220,000 active; AID 1510; in the data active = inhibition above about 29%
Target sequence (O95977 whole entry, looked up): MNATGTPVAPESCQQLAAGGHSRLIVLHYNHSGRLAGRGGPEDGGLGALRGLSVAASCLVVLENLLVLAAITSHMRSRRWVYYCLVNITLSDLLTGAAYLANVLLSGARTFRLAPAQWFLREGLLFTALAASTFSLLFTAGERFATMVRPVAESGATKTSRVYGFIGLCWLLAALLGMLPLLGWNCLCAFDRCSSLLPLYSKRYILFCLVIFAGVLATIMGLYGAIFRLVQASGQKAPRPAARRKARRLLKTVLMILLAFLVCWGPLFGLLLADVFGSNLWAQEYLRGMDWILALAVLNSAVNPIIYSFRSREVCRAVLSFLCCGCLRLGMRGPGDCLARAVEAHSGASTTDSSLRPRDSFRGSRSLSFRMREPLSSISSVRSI
S1P4 ag: activates the human S1P4 receptor; S1P4-expressing cell line, agonist reporter assay; activation, % at 4.98 µM; 0.35% of 220,000 active; in the data active = activation above about 11%
S1P3 antag-1: antagonists of human S1P3 receptor; 0.27% of 170,000 active; CHO S1P3 NFAT-BLA reporter, FRET fluorescence, antagonist mode; AID 485; Q99500; inhibition, % at 4.98 µM;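 active = inhibition above the plate cutoff, the mean inhibition of test wells on that plate plus 3 SD, cut at about 28% in these data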;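 also: cells challenged with S1P at its EC80 of 0.8 µM; blue over green emission ratio from cleaved BLA substrate after 4 h stimulation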
Hsp70 activator: transcriptional activators of Hsp70. activation, % at 10 µM. 0.04% of 200,000 active. HeLa Hsp70 promoter luciferase reporter, luminescence; scaled: vehicle 0, proteasome-inhibitor control 100%;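 active = activation above the mean across all tested compounds plus 3 SD, cutoff set per campaign, cut at about 5.5% in these data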
Pf gamet viab: P. falciparum stage V gametocyte viability inhibition | inhibition, % at 10.9 µM | P. falciparum stage V gametocytes, ATP luminescence, 24 h | 0.065% of 150,000 active;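 active = inhibition above the mean plus 3 SD of compounds within the control limits, set per campaign, cut at about 38% in these data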
S1P3 antag-2: confirmation of human S1P3 receptor antagonists. inhibition, % at 4.98 µM. 30% of 240 active. shares compounds with S1P3 antag-1. CHO S1P3 NFAT-BLA reporter, FRET, antagonist mode;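 active = inhibition above the hit threshold that was computed for the earlier primary screen, cut at about 30% in these data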
Hsp70 act DR: activates Hsp70 transcription in dose response; HeLa hsp70.1pr-luc reporter, luciferase luminescence; AID 1252; calls only at 99 µM; shares compounds with Hsp70 activator; 10% of 70 active;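 active = over 50% activation at some tested dose; inactive = under 50% activation at every tested dose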
S1P4 agonist cf: human S1P4 agonism, confirmation; 7% of 740 active; shares compounds with S1P4 ag; activation, % at 4.98 µM; S1P4 agonist cell-based reporter assay; in the data active = activation above about 12%
S1P1 agonist: counter-screen for S1P4 agonists: agonists of human S1P1; shares compounds with S1P4 ag; S1P1 agonist cell-based assay, activation; activation, % at 4.98 µM; 4% of 740 active; in the data active = activation above about 21%
S1P4 antag cf: human S1P4 antagonism, confirmation. shares compounds with S1P4 antag. S1P4-expressing cell line, antagonist mode, reporter read-out. inhibition, % at 4.98 µM. 71% of 520 active; in the data active = inhibition above about 30%
S1P1 antagonist: counter-screen for S1P4 antagonists: antagonists of human S1P1; shares compounds with S1P4 antag; cell-based S1P1 antagonist counterscreen, inhibition; inhibition, % at 4.98 µM; 37% of 520 active; AID 1564; in the data active = inhibition above about 40%;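 also: receptor stimulated with S1P near its EC80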
Each line names hits and unclear results; the compound was inactive in the other large screens (follow-up assays come after a bar, where shown).

Cc1ccc2oc3c(c(=O)c2c1)C(c1cccc(O)c1)N(c1ccccn1)C3=O (configuration not stated)	none (no result: Pf gamet viab)
CCn1cc(CN2CCN(CCc3ccccc3)C(CCO)C2)c(C)n1 (configuration not stated)	none
CCOc1ccc(NC(=S)N2CCn3c(nc4ccccc43)C2)cc1	none (no result: Pf gamet viab)
CC(C)(C)c1ccc(C(=O)Nc2cccc3c(=O)[nH][nH]c(=O)c23)cc1	S1P3 antag-1 38.4 | S1P3 antag-2 inactive
CC(C)CC(=O)N1CC=CC[C@@H](c2ccc(Cl)cc2)N(Cc2ccc(Cl)cc2)C(=O)[C@@H]1Cc1ccccc1	none (no result: S1P4 antag, S1P4 ag, S1P3 antag-1, Hsp70 activator)
Cc1cc(C(=O)CSc2nc3ccccc3c(=O)n2C)c(C)n1CC1CCCO1 (configuration not stated)	S1P4 ag 196.0, S1P3 antag-1 33.4 (no result: Pf gamet viab) | S1P3 antag-2 36.9 | S1P4 agonist cf inactive | S1P1 agonist inactive
O=C(/C=C/c1cn(CC(O)CN2CCCCC2)c2ccccc12)c1cccs1 (configuration not stated)	S1P4 antag 30.5, S1P3 antag-1 31.5 | S1P3 antag-2 inactive | S1P4 antag cf 52.5 | S1P1 antagonist 45.5
O=C(COC(=O)c1ccc(Br)cc1)NCc1ccc(F)cc1	none
CN1C[C@@H]2[C@@H]3C(=O)N(C)C(=O)[C@@H]3[C@](Cc3ccccc3)(C1=O)N2C(=O)c1ccccc1	none (no result: S1P4 antag, S1P4 ag, S1P3 antag-1, Hsp70 activator)
CC(=O)Nc1ccc(NC(=O)c2cccc(-c3cc4ccccc4oc3=O)c2)cc1	none
COc1ccc(-[n+]2c(C)cc(/C=C3\Sc4ccccc4N3C)cc2C)cc1	S1P3 antag-1 50.3 | S1P3 antag-2 30.2
Cc1cc(C(=O)CN2C(=O)NC3(CCCC3)C2=O)c(C)n1-c1ccc2c(c1)OCO2	none (no result: Pf gamet viab)
CCOC(=O)c1cc2c(=O)n3ccccc3nc2n(CCOC)c1=NC(=O)C(C)(C)C	none (no result: S1P3 antag-1)
O=C(CN1C(=O)CC(c2ccco2)Sc2ccccc21)NC1CCCCC1 (configuration not stated)	none (no result: Pf gamet viab)
N#Cc1cc(Br)ccc1N=C1CCCN1c1ccccc1	none
COc1ccc([N+](=O)[O-])cc1NC(=O)Cc1ccc(C)cc1	none
O=C(NCC1COc2ccccc2O1)C1CCCN(S(=O)(=O)c2cnc[nH]2)C1 (configuration not stated)	Hsp70 activator 5.8 (no result: Pf gamet viab) | Hsp70 act DR inactive
O=C(Oc1ccc(F)cc1C(=O)/C=C/c1cccs1)c1cccc([N+](=O)[O-])c1	Hsp70 activator 12.4 (no result: S1P3 antag-1, Pf gamet viab) | Hsp70 act DR inactive
CCN1C/C(=C/c2ccc(OC)c(O)c2)C(=O)/C(=C/c2ccc(OC)c(O)c2)C1	Hsp70 activator 644.1 | Hsp70 act DR active
CS(=O)(=O)N1CCN(c2ccc(NC(=O)c3ccc([N+](=O)[O-])o3)cc2)CC1	Hsp70 activator 8.1 | Hsp70 act DR inactive
COc1ccc(NC(=O)/C(Cl)=C(/Cl)S(=O)Cc2ccccc2Cl)cn1 (configuration not stated)	S1P4 antag 102.0, S1P3 antag-1 47.1, Hsp70 activator 37.2 (no result: Pf gamet viab) | Hsp70 act DR inactive
Cc1ccc(NC(=O)Nc2cc(S(C)(=O)=O)ccc2Cl)cc1	none (no result: Hsp70 activator)
COc1ccc(CCC(=O)NCCNC(=O)CCc2ccc(OC)cc2)cc1	none (no result: S1P4 antag, S1P4 ag, S1P3 antag-1, Hsp70 activator)
Cc1ccc(C2=N/C(=C\c3coc4ccccc4c3=O)C(=O)O2)cc1	none (no result: S1P4 antag, S1P4 ag, S1P3 antag-1, Hsp70 activator)
CN(C)/C=C1/NC(=S)NC1=O	Hsp70 activator 6.1 | Hsp70 act DR inactive
O=C1C=CC(O)(c2cc(=O)c3c(O)cc(O)cc3o2)C=C1	Hsp70 activator 24.5 | Hsp70 act DR active
CC(=O)Cc1nnn(-c2cc(C)on2)n1	none (no result: Hsp70 activator, Pf gamet viab)
CCOC(=O)c1sc2nc(C)nc(Nc3ccccc3)c2c1C	Hsp70 activator 5.7 | Hsp70 act DR inactive
Cc1c(O)ccc(C(=O)CN2CCN(Cc3ccc4c(c3)OCO4)CC2)c1O	Hsp70 activator 78.7 (no result: Pf gamet viab) | Hsp70 act DR inactive
CCOC(=O)C1(C/C(C)=N/NC(N)=O)CC(C)OC1=O (configuration not stated)	Hsp70 activator 5.7 | Hsp70 act DR inactive
Cc1cccc(-c2noc(CCCC(=O)N3CCOCC3)n2)c1	Hsp70 activator 14.6 (no result: S1P3 antag-1, Pf gamet viab) | Hsp70 act DR inactive
COc1ccc2oc(=O)c(C(=O)NCC3CCCO3)cc2c1 (configuration not stated)	none
CCOC(=O)c1cc2c(=O)n3ccccc3nc2n(CCCOC)c1=NC(=O)c1cccnc1	none (no result: S1P3 antag-1, Pf gamet viab)
O=C(NC(Nc1nc2ccc([N+](=O)[O-])cc2s1)(C(F)(F)F)C(F)(F)F)c1ccccc1Cl	S1P4 antag 43.4, S1P3 antag-1 69.5 | S1P3 antag-2 53.1 | S1P4 antag cf 64.5 | S1P1 antagonist inactive
CC1C/C(=C/c2cccn2C)C(=O)/C(=C/c2cccn2C)C1 (configuration not stated)	none (no result: S1P3 antag-1, Pf gamet viab)
COC(=O)C1=C(C(=O)OC)[C@]2([C@H]3CC=CCN[C@@H](Cc4ccccc4)C(=O)N3Cc3ccccc3)C=C[C@H]1O2	none (no result: S1P4 antag, S1P4 ag, S1P3 antag-1, Hsp70 activator)
CC[n+]1c(/C=C2\Sc3ccccc3N2C)ccc2cccc(C)c21	Hsp70 activator 8.9 | Hsp70 act DR inactive
Cc1ccc(NC(=S)NC(NC(=O)c2ccccc2)C(Cl)(Cl)Cl)c(C)c1 (configuration not stated)	Hsp70 activator 7.0 | Hsp70 act DR inactive
COc1ccccc1-[n+]1c(C)cc(/C=C2\Sc3ccccc3N2C)cc1C	S1P3 antag-1 56.9 (no result: Hsp70 activator) | S1P3 antag-2 39.3
Cc1c(CCOC(=O)c2cc([N+](=O)[O-])cc([N+](=O)[O-])c2)sc[n+]1CC(=O)c1ccc(Br)cc1	S1P3 antag-1 37.6 | S1P3 antag-2 inactive
CCCCCCCCn1ccc(=N)cc1	S1P3 antag-1 34.6 (no result: Hsp70 activator) | S1P3 antag-2 inactive
O=C(Nc1ccc(N2CCCC2)c(Cl)c1)c1ccc([N+](=O)[O-])o1	S1P4 antag 89.7, Hsp70 activator 19.8 | Hsp70 act DR inactive
CC1C/C(=C/c2ccncc2)C(=O)/C(=C/c2ccncc2)C1 (configuration not stated)	Hsp70 activator 177.6 | Hsp70 act DR active
Cc1ccccc1NC(=O)CSc1nc2cc3c(cc2cc1C)CCC3	none (no result: S1P3 antag-1, Pf gamet viab)
O=C1CS/C(=C/C(=O)c2cccc(Cl)c2)N1	none
Cc1cccc(C)c1-n1c(SCC(=O)N2CC(=O)Nc3ccccc32)nc2ccccc2c1=O	none
C[C@@H](C(=O)CC(=O)OC(C)(C)C)[C@@H](O)c1ccccc1	none (no result: S1P4 antag, S1P4 ag, S1P3 antag-1, Hsp70 activator)

Screening data (PubChem BioAssay)
